# In all, about 330,000 compounds went through this assay and about 390 (0.12%) were called active. Many of the other results were omitted from the sample, so actives are more common in it than they were. Values without a mark were called inactive.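 Rule for the calls: active = inhibition reaching a set limit with compound at 10 µM in the primary screen (cut at about 35% in these data); inactive = the rest.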
# Molecular target: Intestinal-type alkaline phosphatase (Homo sapiens) (UniProt P09923)
# Test: blockers of intestinal alkaline phosphatase activity – biochemical, luminescence, uHTS, primary screen (AID 2544);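 note: plate controls were DMSO wells with enzyme for no effect and no-enzyme buffer wells for full effect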
# Conditions: purified IAP, CDP-Star luminescence, 30 min; at 10 µM; hits give high values
# Intestinal-type alkaline phosphatase (Homo sapiens), sequence (P09923 whole entry, looked up): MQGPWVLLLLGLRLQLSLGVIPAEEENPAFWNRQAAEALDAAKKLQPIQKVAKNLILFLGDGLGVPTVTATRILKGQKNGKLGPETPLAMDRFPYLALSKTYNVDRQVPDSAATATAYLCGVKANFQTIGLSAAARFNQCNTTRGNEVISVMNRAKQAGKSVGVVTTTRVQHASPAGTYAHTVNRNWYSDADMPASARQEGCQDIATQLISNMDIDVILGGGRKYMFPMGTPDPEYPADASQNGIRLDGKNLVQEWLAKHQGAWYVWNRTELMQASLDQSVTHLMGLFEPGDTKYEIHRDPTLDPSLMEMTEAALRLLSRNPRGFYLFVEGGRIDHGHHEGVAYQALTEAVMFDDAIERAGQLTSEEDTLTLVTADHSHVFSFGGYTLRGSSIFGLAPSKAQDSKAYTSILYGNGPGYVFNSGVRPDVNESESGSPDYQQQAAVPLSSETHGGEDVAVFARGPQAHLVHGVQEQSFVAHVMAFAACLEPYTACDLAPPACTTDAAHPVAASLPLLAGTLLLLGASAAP
row,Compound,inhibition
1,COc1c(O)cc2oc(-c3ccc(O)c(O)c3)cc(=O)c2c1O,40.1% (active)
2,Cc1ccc(NC(=O)COC(=O)C2C3CC4OC(=O)C2C4C3)cc1Cl (configuration not stated),5.1%
3,O=C(NNC1=C(C(=O)C(F)(F)F)CCC1)c1ccncc1,-34.2%
4,CS(=O)(=O)Nc1ccccc1C(=O)OCC(=O)NC1CC1,-0.7%
5,CCN(CC(=O)NCc1ccc(Cl)cc1)C(=O)c1c(C)noc1C,-14.3%
6,Cc1ccc(CN2CCN(Cc3cccc(C)n3)CC2CCO)cc1 (configuration not stated),4.3%
7,Cc1ccc2cccc(S(=O)(=O)N3CCN(c4ccccc4F)CC3)c2n1,22.1%
8,Cc1cccn2c(=O)nc(SCC(=O)NCc3ccccc3Cl)nc12,-1.6%
9,Cc1ccccc1N1CC(C(=O)Nc2nnc(SCCC3OCCO3)s2)CC1=O (configuration not stated),18.3%
10,CC(=O)c1ccc(N2CCN(CC(=O)Nc3ccccc3N3CCOCC3)CC2)cc1,6.2%
11,CCN(CC(=O)Nc1ccc2c(c1)OCCO2)Cc1cc(=O)oc2cc(C)c(C)cc12,5%
12,COc1ccc(CNC(=O)CSc2n[nH]c(N)n2)cc1OC,5.7%
13,COc1ccccc1C(CNC(=O)c1ccc(C)c(S(=O)(=O)N2CCCCC2)c1)N(C)C (configuration not stated),-3.4%
14,CCOC(=O)COc1cc(OCC(=O)OCC)c2c(=O)cc(-c3ccccc3)oc2c1,-22.1%
15,O=C(O)C1=CCCN(CCON=C(c2ccccc2)c2ccccc2)C1,-0.4%
16,O=C(NCc1ccco1)c1ccc(Cn2c(=O)c3sccc3n(Cc3ccc(F)cc3)c2=O)cc1,1.3%
17,CCOC(=O)c1cc2c(nc1NC(=S)Nc1ccccc1)CC(C)(CC)OC2 (configuration not stated),-6.3%
18,CC(Oc1ccccc1)C(=O)NN1Cc2ccccc2C1=N (configuration not stated),-9.2%
19,COc1ccccc1C(=O)NCCC(=O)NN1C(=O)NC2(CCCCC2)C1=O,14.4%
20,O=C(O)CCn1c(O)c(C=C2N=c3ccccc3=N2)sc1=S,-32.1%
21,CC(C)Oc1c(Br)cc(Br)cc1/C=N/NC(N)=S,14.7%
22,CC1O[C@@H](OC2C(O)C(C)O[C@H](OC(=O)[C@]34CCC(C)(C)C[C@H]3C3=CCC5[C@@]6(C)CC(O)C(O[C@@H]7OC(CO)C(O)[C@@H](O)[C@@H]7O)[C@@](C)(C(=O)O)C6CC[C@@]5(C)[C@]3(CO)CC4)C2O[C@H]2OC(C)[C@@H](O[C@@H]3OCC(O[C@@H]4OC(CO)C(O)[C@H](O)C4O)[C@@H](O)[C@@H]3O)[C@H](O)C2O)C(O)C(O)C1O (some centres not stated),-8.3%
23,Cc1csc(NC(=O)CSc2nc(=O)n(CCCN(C)C)c3c2CCC3)n1,6.4%

row,Compound,inhibition
1,Cc1cc(C)c(SCCc2ccncc2)c(C)c1,-12.6%
2,Cc1ccc(-n2c(C)nnc2SCC(=O)NC2CC2)cc1,-12.6%
3,COC(=O)CSc1nnc(NC(=O)CCc2ccccc2)s1,-5.1%
4,Cc1cc(C)nc(SCc2nnc(SCC(=O)OC3CCCCC3)o2)n1,-7.3%
5,CN=C1SC(CC(=O)Nc2ccc(C(=O)O)cc2)C(=O)N1C (configuration not stated),15.6%
6,CC(C)(C)c1ccc(SCCc2ccncc2)cc1,-36.5%
7,CCOCCCN(C(=O)Cn1nnc(-c2ccc(OC)c(OC)c2)n1)C(CC)C(=O)NC1CCCC1 (configuration not stated),-21.9%
8,Cc1ccc(-n2ncc3c(Nc4cccc(C(=O)O)c4)ncnc32)cc1,17.6%
9,CC[C@]1(c2ccccc2OC)C(=O)N(C(=O)OC)N1C(=O)OC,8.5%
10,Cc1cc2ccccn2c1C(=O)c1cccc(F)c1,18.3%
11,CN(C)/C=C1\C=C(c2ccccc2)OC1=O,0.7%
12,CC#CC[N+](C)(C)CCCCCC,6.2%
13,CN(CC(=O)Nc1cccc(F)c1)C(=O)C1CC(=O)N(CCc2ccccc2)C1 (configuration not stated),2.5%
14,C/C(Cc1ccccc1)=N\NC(=O)CNC(=O)c1ccc2c(c1)OCCO2,1.8%
15,CCc1cc(CNC(=O)CC2C(=O)NCCN2CC2CCCCC2)on1 (configuration not stated),-7.8%
16,Cc1nc(-c2ccc(F)cc2)c(CC(=O)Nc2cc(S(=O)(=O)N3CCCCC3)ccc2C)s1,-13.3%
17,COC(=O)[C@H](C(C)C)n1c(C)c(C(C)=O)c(C(C)=O)c1C,-6.9%
18,COc1ccc(CN2CCC(c3nc4ccc(Cl)cc4[nH]3)CC2)cc1,-27.1%
19,CC(C)C[C@H](NC(=O)[C@@H]1O[C@H]1C(=O)O)C(=O)NCCCCN=C(N)N,14.6%
20,OCCC#Cc1ccc(CN2CCN(Cc3ccsc3)C(CCO)C2)cc1 (configuration not stated),12.2%
21,Cc1cc(N)n2nc(-c3ccc(C(C)(C)C)cc3)cc2n1,-9%
22,CCOC(=O)c1ccc(NC(=S)Nc2cc(C)cc(C)n2)cc1,-2%
23,COc1ccccc1C(=O)N(C1=NC(C)CS1)c1ccc(Cl)cc1 (configuration not stated),-3%

row,Compound,inhibition
1,COc1ccccc1C(=O)OCC(=O)Nc1cccc(S(=O)(=O)NC2=NCCCCC2)c1,19.2%
2,c1csc(-c2nnc(COc3ncnc4sccc34)o2)c1,13.5%
3,Cc1c(C=O)c2ccccn2c1C(=O)c1ccncc1,35.9% (active)
4,C=CCn1c(=S)sc2c(=O)[nH]c(C)nc21,-10.3%
5,CCOC(=O)c1cn[nH]c1NC(=S)Nc1ccccc1,60.8% (active)
6,Cc1c(NC(=O)CN2C(=O)C(=O)N(Cc3ccccc3)C2=O)c(=O)n(-c2ccccc2)n1C,8.1%
7,CCN(Cc1ccccc1)S(=O)(=O)c1cc(C(=O)O)ccc1OC,-17.1%
8,CCCCc1nc(NCCN)c(C#N)c2c1CSC(C)(C)C2,6.8%
9,COc1ccc(Nc2cc(=O)n(-c3ccccc3)c3c2c(=O)n(C)c(=O)n3C)cc1,3.3%
10,CCCc1ccc(C(=O)[C@@H]2[C@@H](C(C)=O)N3c4ccc(F)cc4C=C[C@@H]3[C@@]23C(=O)Nc2ccccc23)cc1,0%
11,Cc1cc([N+](=O)[O-])nn1CCCC(=O)Nc1cccnc1Cl,6.1%
12,O=C(NC1=NCCS1)[C@H](Cc1ccccc1)N1C(=O)c2ccccc2C1=O,4.4%
13,Cc1cc(Cl)c2oc(C(=O)N3CCC(O)(c4ccccc4)CC3)c(C)c2c1,-10.6%
14,C[N+]1(CCNC(=O)/C=N/O)CCCCC1,-34.9%
15,Cn1c(=O)c2c(nc(N/N=C/c3cccs3)n2Cc2ccc(Br)cc2)n(C)c1=O,-142%
16,CCC(C)N(C(=O)COC(=O)C1C(C(=O)OC)=C(C)NC(C)=C1C(=O)OC)C1CCS(=O)(=O)C1 (configuration not stated),-1.2%
17,CC(C)(C)c1ccc(/C=C2\Oc3c(ccc(O)c3CN3CCN(CCO)CC3)C2=O)cc1,8.9%
18,COc1ccc(C(C#N)N2N=C(C)CC2(C)C)cc1 (configuration not stated),-6.2%
19,CC1(C)NC(=O)N(CCCCSc2ccc(Cl)cc2)C1=O,-0.2%
20,CCCc1cc(C(=O)N2CCCC(CO)(CCCc3ccccc3)C2)n(C)n1 (configuration not stated),-5.7%
21,CCOCc1nnc(NC(=O)CCS(=O)(=O)Cc2ccccc2)s1,-9.2%

# — PubChem BioAssay AID2544 (Sanford-Burnham Center for Chemical Genomics, 2010)
